Data from PubChem BioAssay AID504700 (The Scripps Research Institute Molecular Screening Center, 2011).
The campaign covered roughly 340,000 compounds. About 270 (0.079%) were called active. The sample holds actives, similar compounds and a random draw of the others, so the mix is not that of the screen.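 Rule for the calls: active = activation above a cutoff set at the mean over all compounds plus 3 SD (cut at about 18% in these data); inactive = the rest.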

These molecules were tested against cAMP-dependent protein kinase catalytic subunit beta (Homo sapiens) + cAMP-dependent protein kinase type II-beta regulatory subunit (Homo sapiens) (UniProt P22694+P31323) (assay: activators of PKA-R2B holoenzyme, primary screen, biochemical, fluorescence polarization, Cy5-IP20, human (AID 504700;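 note: higher means more holoenzyme dissociation and a rise in polarization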)). Conditions: PKA-R2B holoenzyme dissociation, at 11.4 µM, hits give high values, 0% DMSO only, 100% 113 µM cGMP, R2B truncated from residue 108, S112A mutant.
cAMP-dependent protein kinase catalytic subunit beta (Homo sapiens) + cAMP-dependent protein kinase type II-beta regulatory subunit (Homo sapiens), sequence (P31323 whole entry, looked up, other chains not shown, the tested form may be a part): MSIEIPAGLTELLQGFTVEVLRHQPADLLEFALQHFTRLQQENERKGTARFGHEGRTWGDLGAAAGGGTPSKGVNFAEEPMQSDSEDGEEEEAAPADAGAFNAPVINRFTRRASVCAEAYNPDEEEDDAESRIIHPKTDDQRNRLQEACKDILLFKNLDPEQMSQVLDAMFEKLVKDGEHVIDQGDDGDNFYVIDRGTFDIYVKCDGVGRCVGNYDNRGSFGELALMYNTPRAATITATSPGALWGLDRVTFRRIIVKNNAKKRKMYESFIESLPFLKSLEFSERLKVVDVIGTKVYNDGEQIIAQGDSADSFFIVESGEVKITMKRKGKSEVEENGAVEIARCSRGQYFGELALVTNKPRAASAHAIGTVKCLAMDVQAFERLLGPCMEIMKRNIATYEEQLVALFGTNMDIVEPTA

activation, active:
N#Cc1ccccc1CN1C(=O)S/C(=C/c2cccn2-c2cccc(C(=O)O)c2)C1=O 24.5%
CC(C)(C)c1nnc(N/N=C/c2ccc(O)cc2)n(N)c1=O 21.1%
O=C(O)C1=C(C(=O)O)C2CCC1C2 19.1%
CCCC(=O)Nc1ncnc2c1ncn2[C@@H]1O[C@@H]2OP(=O)(O)OC[C@H]2[C@H]1OC(=O)CCC 42.6%
CC(C)(C)c1ccc(C(=O)N2CCC(C(=O)N3CCCCC3)CC2)cc1 19.2%

activation, inactive:
CN1OC[C@@H]2CN(C(=O)c3ccc(-c4ccccc4)cc3)[C@H](c3ccc(-c4cccc(F)c4)cc3)C[C@@H]21 -8.75%
O=C(NCc1ccccc1)C1CNCC(C(=O)NCc2ccccc2)C1 (centres undefined) 9%
CCCCN1C(=O)C(CC(=O)NCc2cccs2)CC(C(=O)N2CCOCC2)=C1C (centres undefined) 3.17%
Cc1ccc(S(=O)(=O)N2CCCCC2)cc1NC(=O)CCNC(=O)c1ccccc1Cl 16.1%
C[C@H]1Cn2cnc(C(=O)N[C@H](C)c3ccccc3)c2C(=O)N1 1.6%
O=C(NCc1nnnn1-c1ccc(Cl)cc1)c1ccc([N+](=O)[O-])o1 -12%
O=C(CC(CC(=O)c1ccccc1)c1ccco1)c1ccccc1 -2.04%
O=C(c1ccc(CS(=O)Cc2ccccc2Cl)o1)N1CCN(c2ccccc2)CC1 (centres undefined) 2.13%
COCOCCn1cc(CN2CCS(=O)(=O)N(Cc3ccc(-c4ccc(OC)cc4)cc3)C(CC(C)C)C2=O)nn1 (centres undefined) -14.1%
COc1ccc([C@H]2N[C@]3(CCCN(Cc4ccco4)C3=O)[C@H]3C(=O)N(C)C(=O)[C@@H]23)cc1 -1.07%
COc1ccc(-n2c(-c3ccc(Cl)cc3)n[nH]c2=S)c(OC)c1 13%
CC1CCN(c2ccc3c(c2)S(=O)(=O)c2cc(C(=O)O)ccc2C3=O)CC1 -8.29%
C[C@@H]1CN([C@H](C)CO)S(=O)(=O)c2ccc(C#C[C@@H](C)O)cc2O[C@@H]1CN(C)Cc1ccc(-c2ccccc2)cc1 -12.3%
C[C@H](CO)N1C[C@H](C)[C@@H](CN(C)S(=O)(=O)c2ccc(F)cc2)OCc2cnnn2CCCC1=O -2.57%
C[C@@H]1CN([C@@H](C)CO)C(=O)CCCn2nncc2CO[C@H]1CN(C)C(=O)Nc1ccc(C(F)(F)F)cc1 -17.1%
COc1ccc(CN2C(=O)C(CC(=O)NCc3cccc4ccccc34)CC(C(=O)N3CCOCC3)=C2C)cc1 (centres undefined) 2.78%
COc1ccc(NC(=O)CN(C)C(=O)c2cc(C)oc2C)cc1 7.31%
CN(c1ccccc1)S(=O)(=O)c1ccc(C(=O)NCc2cccnc2)cc1 -3.42%
COc1ccc(-c2ccc3[nH]c4c(c3c2)CCN2C[C@H]3[C@H](C)ON(C)[C@H]3C[C@@H]42)cc1 -1.96%
O=S(=O)(NCCc1ccncc1)c1ccccc1 -6.62%
CC(OC(=O)c1cccc(S(=O)(=O)N2CCOCC2)c1)C(=O)NCC1CCCCC1 (centres undefined) 12.7%
CSc1ncccc1C(=O)N1CCCC(Nc2ccc(F)c(F)c2)C1 (centres undefined) -3.17%
O=S(=O)(NCCc1ccccc1)c1ccccc1 -0.17%
COc1ncnc2c1ncn2CCCNCCN1CCOCC1 4.38%
O=C(CNC(=O)c1ccccc1)NCC(=O)OCc1ccc(Cl)cc1 -2.62%
O=C(CNC(=O)c1ccco1)OCC(=O)c1ccccc1 3.42%
O=C(NCCOc1ccccc1)N1[C@H]2CC[C@@H]1C=C(c1ccc(F)cc1OCc1ccccc1)C2 -0.02%
CCOc1cc(/C=N/NC(=O)c2ccncc2)cc(Br)c1O -1.34%
O=C(OCC(=O)N1CCCCCC1)c1cccc(Cl)c1Cl -0.23%
COc1ccc(C(=O)N/N=C(\C)CC(=O)Nc2ccc(Cl)cn2)cc1 -4.03%
CCOC(=O)c1cc(-c2sc(NC(=O)c3ccccc3)nc2C)n(CCO)n1 -2.07%
Cc1csc(=O)n1CCC(=O)OCC(=O)Nc1ccc(N2CCOCC2)cc1 -13.7%
CCc1cc(-c2nnn(CCC3COCCO3)c2CC)ccc1-c1cn(Cc2ccc3ccccc3c2)nn1 (centres undefined) 2.92%
COc1cccc(C(=O)Nc2ccc3nc4n(c(=O)c3c2)CCCCC4)c1 -0.66%
COc1ccc(C(=O)NCC2CCCO2)cc1S(=O)(=O)NCc1ccc(Cl)cc1 (centres undefined) -8.65%
COc1ccc2nc(-c3ccccn3)ccc2c1 -2.17%
O=C(NCCc1cccc(F)c1)C1CC(O)CN1C(=O)Nc1ccccc1 (centres undefined) -8.6%
O=C(Nc1ccc2c(c1)[C@@H]1C[C@@H](CC(=O)N3CCCCC3)O[C@@H](CO)[C@@H]1O2)NC1CCCCC1 -11.6%
COc1ccccc1-n1c(SCC(=O)Nc2ccc(Cl)cc2)nc(O)c(Cc2ccccc2)c1=O 0.18%
Cc1cc2c3ccccc3[nH]c(=O)n2n1 -8.33%
CCC(C)(C)NC(=O)CN(C(=O)CCC(=O)Nc1nccs1)c1ccc2c(c1)OCO2 6.11%
c1ccc(CNCc2ccc(CNCc3ccccc3)cc2)cc1 -1.27%
CCN1C(=O)[C@H]2[C@@H](c3ccccc3)N[C@]3(CCCN(Cc4ccc(C)cc4)C3=O)[C@H]2C1=O 0.79%
C[C@@H]1CN([C@H](C)CO)C(=O)c2cc(Br)cnc2O[C@@H]1CN(C)Cc1cncnc1 2.5%
C[C@H]1NS(=O)(=O)c2cc(Cl)ccc2O[C@@H]1c1ccccc1 -0.08%
COc1ccc(C(=O)CSc2nnc(NC(=O)C3CC(=O)N(c4cccc(OC)c4)C3)s2)cc1 (centres undefined) -12.2%
C[C@H]1CN([C@@H](C)CO)C(=O)CCCn2cc(nn2)CO[C@@H]1CN(C)S(=O)(=O)c1ccc(-c2ccccc2)cc1 -2.02%
Cc1nonc1C(=O)N/N=C/c1ccc(O)cc1 -0.48%
COC(=O)[C@H]1C[C@H](OC(=O)NCc2ccccc2)[C@@]2(O)CN(S(=O)(=O)c3ccc(C)cc3)CC2[C@H]1C(=O)OC (some centres undefined) 1.85%
CCC(Oc1ccccc1)C(=O)OCC(=O)Nc1c(C)nn(-c2ccccc2)c1C (centres undefined) -5.13%
O=C(c1ccccc1)N1CCN(c2cc(-c3ccccc3)nc3cc(-c4cccc(Cl)c4)nn23)CC1 -2.44%
O=C(C1CCCO1)N1CCN(C(=O)C23CC4CC(CC(C4)C2)C3)CC1 (centres undefined) 7.92%
O=C(c1ncn2c1c(=O)[nH]c1ccccc12)N1CCc2ccccc2C1 0.26%
O=C(COC(=O)Cc1ccc(Cl)cc1Cl)NCc1ccco1 -1.41%
C[C@H]1CN([C@@H](C)CO)C(=O)c2cc(-c3cccc(F)c3)cnc2O[C@@H]1CN(C)S(C)(=O)=O 4.49%
COc1cccc(OC)c1C(=O)N1CCN(Cc2ccccc2F)CC1 -3.43%
O=C(N=C1SC2CS(=O)(=O)CC2N1Cc1ccccc1)c1ccccc1 (centres undefined) 1.79%
CCCCN1C[C@H](c2ccc(Br)cc2)[C@@H](CC(=O)Nc2ccc(Br)cc2)C1=O 2.46%
O=S1(=O)CCN(Cc2ccccc2)CC1 -1.42%
Cc1sc2ncnc(SCC(=O)NC3CCS(=O)(=O)C3)c2c1C (centres undefined) -9.19%
CCCCN1CC(C)(C)[C@H](CC(=O)Nc2ccc(Br)cc2)C1=O -7.25%
C[C@H]1CN([C@@H](C)CO)C(=O)c2cc(Br)cnc2O[C@H]1CN(C)S(=O)(=O)c1cccs1 -1.49%
O=C1NC(Cc2ccccc2)c2nc3ccc(Br)cc3c(=O)n2-c2cc3ccccc3cc21 (centres undefined) -6.52%
C=CCn1nc(C(=O)OCC)cc1-c1sc(NC(=O)c2ccccc2)nc1C 4.98%
CCc1cccc(CC)c1N1C(=O)CC(Sc2ccccc2N)C1=O (centres undefined) 3.56%
Cc1ccc(NC(=O)c2ccco2)cc1 4.37%
N#CC1(Nc2ccc3c4c(cccc24)CC3)CCCCC1 -2.43%
Cc1cc(=O)c2ccc(NC(=O)c3ccccc3)cc2[nH]1 0.43%
C[C@H](CO)N1C[C@H](C)[C@H](CN(C)C(=O)Nc2ccc3c(c2)OCO3)Oc2ncc(Br)cc2C1=O 6.88%
COc1ccc(-c2ccc(CN3C(CC(C)C)C(=O)N(Cc4cn(CC5CCCCC5)nn4)CCS3(=O)=O)cc2)cn1 (centres undefined) 5.33%
COC(=O)c1ccccc1N=NNc1ccc([N+](=O)[O-])cc1 7.66%
C[C@@H]1CN([C@H](C)CO)C(=O)CCCn2nncc2CO[C@@H]1CN(C)S(=O)(=O)c1cccc(C#N)c1 5.67%
CNC(=O)c1ccc(CN(C)C(=O)c2cc(C3CC3)nc3c2cnn3C(C)C)cc1 -10%
COCC1CCCCN1C(=O)c1cc(COc2ccc(C)c(C)c2)on1 (centres undefined) -6.78%
O=C(c1ccc(F)cc1)N1CCCC(C(=O)N2CCCCC2)C1 (centres undefined) -0.42%
CSc1ncnc2c1ncn2CCCNCc1cccs1 2.56%
O=C(CCN1CCCCC1)Nc1ccc(F)c(F)c1 -4%
COCCCn1c(=O)/c(=C/c2ccccc2OC(C)C)s/c1=C(\C#N)C(=O)Nc1ccc(C(=O)O)cc1 0.06%
Cc1ccc(CN(C)C[C@@H]2OCc3cnnn3CCCC(=O)N([C@@H](C)CO)C[C@H]2C)cc1 -5.57%
